{"source": "PubChem BioAssay AID504847", "about": "(National Center for Advancing Translational Sciences (NCATS), 2011)", "note": "Values joined by “and” are separate entries in the source; they are usually repeats but may differ in a detail not shown here. Equal entries are not always repeated. Out of some 400,000 compounds screened, about 3,700 (0.93%) were called active. Not shown: some 3% with an inconclusive outcome. Only a selection was taken, and actives are over-represented in it overall. Values without a mark were called inactive. Calls come from the whole dose curve; as a rule, active = well fitted inhibition curve with a large enough effect; inconclusive = small, poorly fitted or top-dose-only effect, or another doubt; inactive = no such curve, though single readings can be large or run the other way. % is set by controls: 0 for no effect and ±100 for the full control effect; potency is the fitted concentration of half-maximal effect.", "data": [{"target": "Vitamin D3 receptor (Homo sapiens) (UniProt P11473)", "sequence (P11473 whole entry, looked up)": "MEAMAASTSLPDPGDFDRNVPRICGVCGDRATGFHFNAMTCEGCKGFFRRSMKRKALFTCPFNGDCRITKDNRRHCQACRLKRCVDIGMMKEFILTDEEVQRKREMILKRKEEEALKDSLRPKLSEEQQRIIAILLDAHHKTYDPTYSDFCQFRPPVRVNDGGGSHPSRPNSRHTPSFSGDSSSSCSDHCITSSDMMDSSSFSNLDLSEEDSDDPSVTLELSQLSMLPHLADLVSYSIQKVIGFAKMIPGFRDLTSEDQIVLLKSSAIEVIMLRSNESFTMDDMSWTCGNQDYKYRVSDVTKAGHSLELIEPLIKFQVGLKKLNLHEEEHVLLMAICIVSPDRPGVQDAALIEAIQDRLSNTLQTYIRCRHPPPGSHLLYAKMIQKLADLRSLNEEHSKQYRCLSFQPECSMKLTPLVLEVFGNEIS", "test": "Inhibitors of the vitamin D receptor (VDR): qHTS", "conditions": "VDR-SRC2-3 peptide fluorescence polarization, 2 h; max response, negative = inhibition: hits give low values", "how_it_was_run": "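Two reagent solutions held at 4 deg C in the dark were dispensed, compounds pinned at 23 nl, and the mixture incubated 2 h at room temperature. Read-out: fluorescence polarization of VDR–SRC2-3 peptide binding.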", "values": [{"compound": "CCN1C[C@]2(COC)C(O)C[C@H](OC)[C@@]34C5C[C@]6(O)C(OC)C(O)[C@](OC(C)=O)(C5C6OC(=O)c5ccccc5)C(C(OC)C23)C14", "note": "(stereo partly drawn)", "max response, negative = inhibition": "4.87%"}, {"compound": "O=C(O)CCn1cc(C=C2C(=O)NC(=S)NC2=O)c(-c2cccc(Br)c2)n1", "Potency": "25.1 µM (active)"}, {"compound": "C=CCN1C(=O)NC(=O)/C(=C/c2ccc(OCC(=O)Nc3ccc(C)cc3)cc2)C1=O", "Potency": "70.8 µM (active)"}, {"compound": "COC(=O)C1=C(c2ccccc2)C[C@@H]2CC[C@H]1N2C(=O)NCc1ccco1", "max response, negative = inhibition": "-7.95%"}, {"compound": "CC(C)(O)c1[se]c2ccccc2c1I", "max response, negative = inhibition": "-15.8%"}, {"compound": "C=CCSSCC=C", "Potency": "20 µM (active)"}, {"compound": "COc1cc(Cn2c(N)c(C(=O)NCc3ccco3)c3nc4ccccc4nc32)cc(OC)c1OC", "Potency": "79.4 µM (active)"}, {"compound": "Cc1cccc(Cn2cccc(C(=O)Nc3ccc4c(c3)OCCO4)c2=O)c1", "max response, negative = inhibition": "10.5%"}, {"compound": "CC(=O)OC1C2CCC3C1(CC(O)[C@@]1(O)[C@@H](CC(O)C1(C)C)[C@]3(C)O)C[C@@]2(C)O", "note": "(stereo partly drawn)", "max response, negative = inhibition": "0.185%"}, {"compound": "O=C(Nc1cccc(F)c1)N1CC[C@@]2(CCCN(C(=O)Oc3ccccc3)C2)C1", "max response, negative = inhibition": "2.93%"}, {"compound": "CN1CCCC(=C(c2cccs2)c2cccs2)C1", "max response, negative = inhibition": "3.88%"}, {"compound": "CCC(C)C(=O)O[C@@H]1C[C@@]2(C)C(c3ccoc3)OC(=O)CC23OC2(C)O[C@@]14[C@@]1(C)C(CC(=O)OC)C5(C)CC1(O)C(O)(C5OC(=O)C1(C)OC1C)C(OC(C)=O)[C@@]34O2", "note": "(stereo partly drawn)", "max response, negative = inhibition": "-0.0436%"}, {"compound": "C=CCN(CC=C)C(=O)Nc1ccc(OCC)cc1", "max response, negative = inhibition": "-2.13%"}, {"compound": "C[C@]12CC[C@H](O)C[C@@H]1CC[C@H]1[C@H]2CC[C@]2(C)C(=O)CC[C@@H]12", "max response, negative = inhibition": "-9.44% and 0.624% and 3.94%"}, {"compound": "CC[N+](C)(CC)CCC[n+]1c(-c2ccccc2)c2cc(N)ccc2c2ccc(N)cc21", "Potency": "8.91 µM (active)"}, {"compound": "C[C@]12O[C@H](C[C@@]1(O)C(=O)O)n1c3ccccc3c3c4c(c5c6ccccc6n2c5c31)CNC4=O", "max response, negative = inhibition": "0.321%"}, {"compound": "COc1ccc2c3c1O[C@H]1C[C@@H](O)C=C[C@@]31CCN(C)C2", "max response, negative = inhibition": "4.74% and -11.8%"}, {"compound": "Cc1nnc(NC(=O)c2cccn(Cc3cccc(F)c3)c2=O)s1", "max response, negative = inhibition": "12.7%"}, {"compound": "C[C@@]12CCC3C(CC[C@@H]4CC(O)CC[C@@]34C)C1CCC2O", "note": "(stereo partly drawn)", "max response, negative = inhibition": "-4.26%"}, {"compound": "Cc1cc(C=C2C(=O)NC(=O)NC2=O)c(C)n1-c1ccncc1", "max response, negative = inhibition": "-27.9%"}, {"compound": "CC(C)(Cc1c[nH]c2ccc(Cl)cc12)NCCOc1ccccc1OCC1CC1", "max response, negative = inhibition": "-1.04% and 2.67%"}, {"compound": "CCCCCCCCCCCCCC(=O)O[C@@H]1[C@@H](C)[C@@]2(O)[C@@H](C=C(CO)C[C@]3(O)C(=O)C(C)=C[C@@H]23)[C@@H]2C(C)(C)[C@]12OC(C)=O", "max response, negative = inhibition": "3.48%"}, {"compound": "COc1ccccc1-c1[se]c2ccccc2c1I", "max response, negative = inhibition": "-10.1%"}, {"compound": "N#Cc1c(Cl)c(Cl)c(Cl)c(C#N)c1Cl", "Potency": "0.794 µM (active)"}, {"compound": "CC[N+]1(CCOC(=O)C(O)(c2ccccc2)c2ccccc2)CCCCC1", "max response, negative = inhibition": "4.12%"}, {"compound": "C[C@@H]1C[C@H]2CC[C@H](O2)[C@H](C)C(=O)O[C@@H](C)C[C@@H]2CC[C@@H](O2)[C@@H](C)C(=O)O[C@H](C)C[C@H]2CC[C@H](O2)[C@H](C)C(=O)O[C@@H](C)C[C@@H]2CC[C@@H](O2)[C@@H](C)C(=O)O1", "max response, negative = inhibition": "8%"}, {"compound": "O=C1CCc2cccc3c2N1CC3", "max response, negative = inhibition": "-0.897%"}, {"compound": "c1ccc(CCCCN2CCC(c3ccccc3)CC2)cc1", "max response, negative = inhibition": "6.23% and 8.72%"}, {"compound": "Cc1ccc(NC(=O)N(Cc2ccc3c(c2)OCO3)C2CCN(Cc3ccccc3)CC2)cc1F", "max response, negative = inhibition": "4.08%"}, {"compound": "N[C@H](Cc1o[nH]c(=O)c1Cl)C(=O)O", "max response, negative = inhibition": "3.74%"}, {"compound": "CCN1C[C@@]2(COC)CC[C@H](OC)[C@]34[C@@H]1[C@]1(OCO[C@@]15C[C@@H](OC)C1C[C@H]3[C@H]5[C@@H]1OC)[C@H](O)[C@@H]24", "max response, negative = inhibition": "1.56%"}, {"compound": "NC[C@H](O)c1ccc(O)cc1", "max response, negative = inhibition": "6.55%"}, {"compound": "CCOC(=O)c1ncn2c1[C@@H]1CCCN1C(=O)c1cc(OC)ccc1-2", "max response, negative = inhibition": "-6.26%"}, {"compound": "CCCCCCCCCCCCN=C(N)N", "max response, negative = inhibition": "6.41%"}, {"compound": "CCNC[C@H](O)c1cccc(O)c1", "max response, negative = inhibition": "-1.81%"}, {"compound": "Cc1cccc2c3c(ccc12)C1=C(C(=O)C3=O)C(C)CO1", "note": "(stereo not drawn)", "Potency": "5.62 µM (active)"}, {"compound": "Fc1ccc(C(OCCN2CCN(C/C=C\\c3ccccc3)CC2)c2ccc(F)cc2)cc1", "max response, negative = inhibition": "-15.8%"}, {"compound": "CCC(=O)c1ccc(OCC(=O)N2CCN(CC(=O)Nc3ccc(C)cc3)CC2)cc1", "max response, negative = inhibition": "0.567%"}, {"compound": "C[C@@H]1C[C@@H]2O[C@H]2/C=C\\C=C\\C(=O)Cc2c(Cl)c(O)cc(O)c2C(=O)O1", "max response, negative = inhibition": "-4.25%"}, {"compound": "C[C@H]1CC[C@@]2(NC1)O[C@@H]1C[C@H]3[C@@H]4CC=C5C[C@@H](O)CC[C@]5(C)[C@@H]4CC[C@]3(C)[C@@H]1[C@@H]2C", "max response, negative = inhibition": "-0.658%"}, {"compound": "COC1=C[C@]23CCCN2CCc2cc4c(cc2[C@@H]3[C@@H]1O)OCO4", "max response, negative = inhibition": "-4.23%"}, {"compound": "COc1ccc(C2Oc3c(I)c(OC)cc(OC)c3CC2O)cc1OC", "note": "(stereo not drawn)", "max response, negative = inhibition": "-4.29%"}, {"compound": "CO[C@H]1[C@@H](O)[C@@H](C)O[C@H](O[C@H]2[C@H](Oc3cccc4c(O)c5c(=O)oc6ccc(C)c7c(=O)oc(c34)c5c67)O[C@H](C)[C@H](O)[C@@H]2O)[C@@H]1O", "max response, negative = inhibition": "14.9%"}]}]}
